From ChEMBL document CHEMBL3988442, “University of Dundee, Small-Polar-MMV Screening Library” (2021) come the findings set out here.

For some of these results: Entries with a potency or affinity are not part of this list.

Holding throughout (design): scale not given: direction of the effect not stated beside the values
Assay [1] deals with Protein translocase subunit SecA (Escherichia coli (strain K12)) (UniProt P10408). Put plainly: Assay to Identify E. coli SecA ATPase Inhibitors. It is filed as functional. The note with it: 30 µM.
The target in assay [2] is T1, Ubiquitin-activating enzyme e1, putative (Leishmania donovani (strain BPK282A1)) (UniProt E9BSI1).
T1 sequence (whole entry): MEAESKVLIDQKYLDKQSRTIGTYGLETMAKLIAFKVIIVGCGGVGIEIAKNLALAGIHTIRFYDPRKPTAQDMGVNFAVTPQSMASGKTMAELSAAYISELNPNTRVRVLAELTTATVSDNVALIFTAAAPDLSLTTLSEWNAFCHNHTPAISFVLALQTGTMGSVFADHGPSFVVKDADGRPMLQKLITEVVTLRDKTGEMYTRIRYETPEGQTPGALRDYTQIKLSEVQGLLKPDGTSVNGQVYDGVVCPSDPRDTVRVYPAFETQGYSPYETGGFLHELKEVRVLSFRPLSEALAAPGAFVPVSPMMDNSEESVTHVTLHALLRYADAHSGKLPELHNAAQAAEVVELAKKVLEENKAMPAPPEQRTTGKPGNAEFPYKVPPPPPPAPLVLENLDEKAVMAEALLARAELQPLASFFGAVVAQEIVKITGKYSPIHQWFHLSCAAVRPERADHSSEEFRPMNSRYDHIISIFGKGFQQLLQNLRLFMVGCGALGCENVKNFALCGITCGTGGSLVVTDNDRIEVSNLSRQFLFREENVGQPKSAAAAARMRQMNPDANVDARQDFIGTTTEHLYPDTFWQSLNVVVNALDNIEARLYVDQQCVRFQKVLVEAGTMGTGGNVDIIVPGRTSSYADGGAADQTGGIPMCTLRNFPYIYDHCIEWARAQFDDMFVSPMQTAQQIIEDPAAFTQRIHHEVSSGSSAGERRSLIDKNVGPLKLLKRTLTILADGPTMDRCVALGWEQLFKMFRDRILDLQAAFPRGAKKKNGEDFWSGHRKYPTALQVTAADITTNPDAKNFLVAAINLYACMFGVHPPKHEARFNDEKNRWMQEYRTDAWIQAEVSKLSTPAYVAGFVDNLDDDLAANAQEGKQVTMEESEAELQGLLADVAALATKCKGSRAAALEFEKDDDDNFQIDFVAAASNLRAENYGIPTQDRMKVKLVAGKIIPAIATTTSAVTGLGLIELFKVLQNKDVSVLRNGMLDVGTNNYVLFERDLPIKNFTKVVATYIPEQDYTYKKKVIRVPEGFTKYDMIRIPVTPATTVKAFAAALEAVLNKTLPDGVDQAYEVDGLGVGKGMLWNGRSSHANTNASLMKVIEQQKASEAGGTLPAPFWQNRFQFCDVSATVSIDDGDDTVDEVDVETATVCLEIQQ
Put plainly: Leishmania donovani Ubiquitin Activating Enzyme (LdE1). It is filed as functional. The note with it: 30 µM.

Assay [3] has as its target AMP-activated protein kinase, AMPK (Homo sapiens) (UniProt P54646+O43741+P54619+Q9UGJ0+Q9Y478+Q13131+Q9UGI9). Put plainly: AMP-dependent Kinase enzyme assay. An in vitro enzyme assay that detects ADP turnover that is directly proportional to AMPK activity. This uses naive AMPK that is activated during the assay with MK-8722. It counts as functional. The note with it: 30 µM.

Assay [4] concerns the target Sialic acid-binding Ig-like lectin 9 (Homo sapiens) (UniProt Q9Y336). Put plainly: Hs-Siglec9 ALPHAscreen SOP 20170721. The following applies: 10 µM. For orientation: In Alpha technology, singlet oxygen from a donor bead excites a nearby acceptor bead.
In a further assay the test system is Trypanosoma cruzi. Put plainly: Trypanosoma cruzi phosphomannomutase and mannose-1-phosphate guanylyltransferase assay. It is filed as functional. The note with it: 10 µM.
The target of assay [5] is T2, Arginase-2, mitochondrial (Homo sapiens) (UniProt P78540).
T2 sequence (whole entry): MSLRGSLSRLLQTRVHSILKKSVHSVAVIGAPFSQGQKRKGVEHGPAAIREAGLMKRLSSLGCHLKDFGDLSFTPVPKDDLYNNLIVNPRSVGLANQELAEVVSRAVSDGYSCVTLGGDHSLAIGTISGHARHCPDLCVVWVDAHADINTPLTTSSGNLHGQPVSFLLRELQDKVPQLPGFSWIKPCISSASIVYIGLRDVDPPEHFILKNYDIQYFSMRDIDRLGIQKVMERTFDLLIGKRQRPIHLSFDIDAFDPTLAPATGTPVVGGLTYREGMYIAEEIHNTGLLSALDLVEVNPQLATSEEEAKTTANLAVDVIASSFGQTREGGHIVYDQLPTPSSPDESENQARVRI
Put plainly: in vitro enzyme assay to detect the production of urea directly proportional to the activity of Arginase II. Also: in the data most compounds retested in dose-response had high values. The following applies: 33.3 µM. It is filed as functional.

Assay [6] has as its target T3, Proteasome subunit beta (Trypanosoma cruzi) (UniProt O96673).
T3 sequence (whole entry): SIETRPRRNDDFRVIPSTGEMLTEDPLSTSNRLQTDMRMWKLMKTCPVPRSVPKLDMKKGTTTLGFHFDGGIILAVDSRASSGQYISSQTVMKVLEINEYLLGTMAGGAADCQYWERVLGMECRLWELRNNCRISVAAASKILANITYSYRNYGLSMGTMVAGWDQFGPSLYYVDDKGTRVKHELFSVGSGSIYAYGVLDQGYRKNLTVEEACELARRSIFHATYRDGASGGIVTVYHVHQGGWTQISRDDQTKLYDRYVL
Put plainly: Trypanosoma cruzi proteasome chymotrypsin-like activity (TcProtChymo) assay. Also: in the data most compounds retested in dose-response had high values. It is filed as functional. The note with it: 9.37 µM.

The next assay is filed under the species Homo sapiens. Put plainly: To identify inhibition of the IFN signalling (Jak-Stat) pathway via expression of an eGFP reporter gene under the control of an IFN-stimulated response element (ISRE) containing MxA promoter. It is filed as functional. The note with it: 30 µM. (A reporter such as luciferase makes a cellular process visible.)
The target of assay [7] is T4, Tyrosyl-tRNA synthetase, putative (Trypanosoma cruzi (strain CL Brener)) (UniProt Q4DSP6).
T4 sequence (whole entry): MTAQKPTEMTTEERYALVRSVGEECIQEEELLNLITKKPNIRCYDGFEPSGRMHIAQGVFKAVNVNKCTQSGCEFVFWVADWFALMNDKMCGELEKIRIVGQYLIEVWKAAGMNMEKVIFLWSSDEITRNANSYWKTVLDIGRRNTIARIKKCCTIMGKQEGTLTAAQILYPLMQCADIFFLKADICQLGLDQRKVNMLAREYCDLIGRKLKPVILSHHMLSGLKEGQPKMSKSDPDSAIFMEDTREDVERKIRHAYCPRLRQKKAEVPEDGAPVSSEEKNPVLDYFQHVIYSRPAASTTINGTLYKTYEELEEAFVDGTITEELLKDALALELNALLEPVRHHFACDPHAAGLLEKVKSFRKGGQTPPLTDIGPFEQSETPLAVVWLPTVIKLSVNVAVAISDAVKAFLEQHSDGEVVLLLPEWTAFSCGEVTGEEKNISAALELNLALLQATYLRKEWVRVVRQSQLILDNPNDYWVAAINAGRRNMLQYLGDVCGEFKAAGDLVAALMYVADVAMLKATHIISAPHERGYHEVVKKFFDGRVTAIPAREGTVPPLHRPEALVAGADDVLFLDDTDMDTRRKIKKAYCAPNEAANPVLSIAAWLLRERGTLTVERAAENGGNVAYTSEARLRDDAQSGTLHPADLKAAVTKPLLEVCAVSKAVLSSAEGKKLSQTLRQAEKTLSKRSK
Put plainly: Trypanosoma cruzi tyrosyl tRNA synthetase (TcYRS) _High Tyrosine SOP. Also: in the data most compounds retested in dose-response had high values. It counts as functional. The following applies: 30 µM.

In assay [8] the target is T4, Tyrosyl-tRNA synthetase, putative (Trypanosoma cruzi (strain CL Brener)). Put plainly: Trypanosoma cruzi tyrosyl tRNA synthetase (TcYRS) SOP. It is filed as functional. The note with it: 30 µM.
Assay [9] has as its target Chromo domain-containing protein 1 (Saccharomyces cerevisiae (strain ATCC 204508 / S288c) (Baker's yeast)) (UniProt P32657). Put plainly: ScCHD-1 Enzyme Inhibition Assay. Also: in the data most compounds retested in dose-response had high values. The following applies: 30 µM. It is filed as functional.

Sequence of Protein translocase subunit SecA (Escherichia coli (strain K12)) (P10408 whole entry): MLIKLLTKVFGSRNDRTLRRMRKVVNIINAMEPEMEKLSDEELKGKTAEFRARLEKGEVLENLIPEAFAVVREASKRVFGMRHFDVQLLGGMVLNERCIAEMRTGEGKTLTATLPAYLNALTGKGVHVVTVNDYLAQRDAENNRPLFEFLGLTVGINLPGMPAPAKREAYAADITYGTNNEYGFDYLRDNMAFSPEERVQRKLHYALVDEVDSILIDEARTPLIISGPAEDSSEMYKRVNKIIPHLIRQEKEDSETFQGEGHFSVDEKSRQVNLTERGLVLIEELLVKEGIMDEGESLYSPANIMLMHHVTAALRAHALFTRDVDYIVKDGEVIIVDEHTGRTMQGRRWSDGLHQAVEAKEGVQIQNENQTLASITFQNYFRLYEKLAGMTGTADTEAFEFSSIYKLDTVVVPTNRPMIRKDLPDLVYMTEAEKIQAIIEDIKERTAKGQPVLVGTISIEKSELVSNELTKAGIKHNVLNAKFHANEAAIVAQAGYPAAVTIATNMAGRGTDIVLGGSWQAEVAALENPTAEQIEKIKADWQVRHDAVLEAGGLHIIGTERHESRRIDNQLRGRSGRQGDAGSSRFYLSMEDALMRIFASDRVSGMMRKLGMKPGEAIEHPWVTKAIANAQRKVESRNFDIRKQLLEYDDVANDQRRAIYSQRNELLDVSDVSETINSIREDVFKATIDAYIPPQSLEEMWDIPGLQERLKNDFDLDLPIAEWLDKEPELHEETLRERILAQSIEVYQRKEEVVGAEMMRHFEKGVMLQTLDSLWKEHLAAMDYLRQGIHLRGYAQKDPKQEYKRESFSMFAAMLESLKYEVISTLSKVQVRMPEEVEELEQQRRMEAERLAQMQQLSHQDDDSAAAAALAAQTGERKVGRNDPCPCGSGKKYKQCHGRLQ
Sequence of Chromo domain-containing protein 1 (Saccharomyces cerevisiae (strain ATCC 204508 / S288c) (Baker's yeast)) (P32657 whole entry, the tested form may be a part): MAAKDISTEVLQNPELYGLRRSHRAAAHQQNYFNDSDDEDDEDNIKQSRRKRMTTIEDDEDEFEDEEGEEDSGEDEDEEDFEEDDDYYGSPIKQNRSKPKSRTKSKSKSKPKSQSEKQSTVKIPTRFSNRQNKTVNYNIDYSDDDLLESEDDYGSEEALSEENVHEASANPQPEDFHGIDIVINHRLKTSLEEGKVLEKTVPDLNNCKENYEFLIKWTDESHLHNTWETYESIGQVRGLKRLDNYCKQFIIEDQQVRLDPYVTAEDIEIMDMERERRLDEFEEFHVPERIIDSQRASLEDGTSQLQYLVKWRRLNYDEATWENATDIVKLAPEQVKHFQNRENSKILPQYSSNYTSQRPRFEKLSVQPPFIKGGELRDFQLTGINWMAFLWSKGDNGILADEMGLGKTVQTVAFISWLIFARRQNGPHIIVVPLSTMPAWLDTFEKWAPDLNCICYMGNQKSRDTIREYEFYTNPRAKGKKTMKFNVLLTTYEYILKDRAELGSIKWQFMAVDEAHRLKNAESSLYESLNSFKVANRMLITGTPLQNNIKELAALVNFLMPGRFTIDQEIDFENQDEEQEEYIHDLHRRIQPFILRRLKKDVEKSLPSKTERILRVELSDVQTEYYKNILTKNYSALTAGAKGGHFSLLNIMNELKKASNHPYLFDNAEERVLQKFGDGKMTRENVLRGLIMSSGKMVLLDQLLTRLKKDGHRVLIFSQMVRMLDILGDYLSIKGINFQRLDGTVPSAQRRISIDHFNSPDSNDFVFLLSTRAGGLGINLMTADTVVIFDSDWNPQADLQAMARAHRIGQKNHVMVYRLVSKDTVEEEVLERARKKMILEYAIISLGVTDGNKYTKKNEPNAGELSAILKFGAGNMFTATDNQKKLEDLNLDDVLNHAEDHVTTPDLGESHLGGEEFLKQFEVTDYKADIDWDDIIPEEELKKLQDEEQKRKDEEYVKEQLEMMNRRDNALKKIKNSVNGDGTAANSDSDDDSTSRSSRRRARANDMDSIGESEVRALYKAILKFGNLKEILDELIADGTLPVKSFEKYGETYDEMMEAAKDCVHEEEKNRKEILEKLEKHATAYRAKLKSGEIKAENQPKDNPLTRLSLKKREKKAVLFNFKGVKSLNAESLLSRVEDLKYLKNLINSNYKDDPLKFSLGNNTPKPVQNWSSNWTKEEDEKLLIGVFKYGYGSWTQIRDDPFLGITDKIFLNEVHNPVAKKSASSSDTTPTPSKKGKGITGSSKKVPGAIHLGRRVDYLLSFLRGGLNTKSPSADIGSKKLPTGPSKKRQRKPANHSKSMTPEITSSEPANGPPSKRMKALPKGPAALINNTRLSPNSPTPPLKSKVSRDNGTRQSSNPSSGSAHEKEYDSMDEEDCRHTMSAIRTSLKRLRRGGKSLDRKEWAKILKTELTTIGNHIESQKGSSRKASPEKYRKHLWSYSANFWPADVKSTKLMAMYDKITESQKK
Sequence of Sialic acid-binding Ig-like lectin 9 (Homo sapiens) (Q9Y336 whole entry): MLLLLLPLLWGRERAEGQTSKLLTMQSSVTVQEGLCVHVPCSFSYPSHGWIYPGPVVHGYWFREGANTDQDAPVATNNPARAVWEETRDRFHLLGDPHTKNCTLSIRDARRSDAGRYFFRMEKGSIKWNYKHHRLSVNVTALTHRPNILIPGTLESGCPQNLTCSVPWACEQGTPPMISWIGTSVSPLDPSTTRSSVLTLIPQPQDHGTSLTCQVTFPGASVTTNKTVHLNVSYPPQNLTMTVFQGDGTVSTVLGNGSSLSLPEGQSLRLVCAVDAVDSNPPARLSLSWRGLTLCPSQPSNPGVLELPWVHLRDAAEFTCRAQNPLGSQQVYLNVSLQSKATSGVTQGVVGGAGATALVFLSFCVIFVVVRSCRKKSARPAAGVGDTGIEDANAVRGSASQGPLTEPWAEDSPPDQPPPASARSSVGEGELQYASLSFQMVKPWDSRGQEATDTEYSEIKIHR

Take `Cc1ccc(N2CC3(COCCN(Cc4nccs4)C3)OCC2=O)s1` (stereo unspecified): the Percent Effect in [1] is 4.24%; in assay [2], 7.79%; in assay [3], -1.49%; in assay [4], -11.2%; in the assay with Trypanosoma cruzi it was -7.59%; in [5] it was 9.68%. Moreover, the Percent Effect was 17.8% in [6]; 8.7% in the assay listed under Homo sapiens; 3.17% in assay [7]; 8.97% in assay [8]; -11.1% in [9].

With `CCOc1cccc2c1OCC(C(=O)NS(=O)(=O)c1ccc(C)s1)=C2`, the Percent Effect was -4.93% in assay [1]; -8.11% in assay [2]; -7.07% in assay [3]; 7.91% in assay [4]; -1.98% in the assay on Trypanosoma cruzi; 4.01% in [5]. The Percent Effect in [6] was 9.01%; in the assay filed under Homo sapiens, 5.57%; in [7], -9.36%; in assay [8], -18.5%; in assay [9], -1.03%.

Turning to `O=C(NCCN1CCCCC1)c1nc2ccccc2c(=O)[nH]1`, the Percent Effect in assay [1] is 4.74%; in assay [2] it was 9.33%; in assay [3] it was -7.18%; in assay [4] it was -5.32%; in the assay with Trypanosoma cruzi, -8.05%; in assay [5], -13.6%. The Percent Effect was 13.7% in assay [6]; -0.00779% in the assay listed under Homo sapiens; 0% in [7]; 10.3% in assay [8]; -9.94% in [9].

`CNC(=O)CCc1cc(C)nc(C2CCCN2)c1` (stereo unspecified): the Percent Effect in assay [1] is -6.62%; in assay [2] it was 14.9%; in [3] it was 6.02%; in assay [4], 1.63%; with Trypanosoma cruzi, 2.17%; in assay [5] it was -3.02%. The Percent Effect in [6] was 6.08%; in the assay filed under Homo sapiens, -9.75%; in assay [7] it was 2.15%; in assay [8], 11.7%; in [9], -23.7%.

On to `O=C(NCc1ccccc1)N1CCC2(CC(=O)N(c3ccsc3)C2)C1` (stereo unspecified), for which the Percent Effect is -1.66% in [1]; 0% in assay [2]; 3.29% in [3]; 0.825% in assay [4]; 0.977% in the assay on Trypanosoma cruzi; 0.417% in assay [5]. For the same compound, the Percent Effect in [6] is 2.45%; in the assay filed under Homo sapiens, -9.22%; in [7], 85.2%; in [8], 6.1%; in assay [9], -1.83%.

For the compound `Cc1cc(C)n(C2CCCN(C(=O)c3cccc4[nH]ncc34)C2)n1` (stereo unspecified), the Percent Effect is -5.51% in assay [1]; -13.5% in assay [2]; 6.86% in [3]; -7.42% in assay [4]; -4.49% in the assay on Trypanosoma cruzi; -1.67% in assay [5]. The Percent Effect in [6] was 7.69%; in the assay filed under Homo sapiens it was -0.356%; in [7] it was 6.93%; in assay [8], 3.66%; in assay [9], 2.88%.

In the case of `Cc1nc(CN2CCC(C(=O)O)(n3ccc(-c4ccco4)n3)CC2)co1`, the Percent Effect in [1] was -6.11%; in assay [2], 8.22%; in assay [3], -0.438%; in assay [4] it was 4.25%; with Trypanosoma cruzi, 0%; in assay [5] it was -0.399%. Also, the Percent Effect in [6] is 12.9%; in the assay filed under Homo sapiens it was 23.4%; in assay [7], 1.04%; in assay [8], 3.7%; in assay [9] it was -0.0478%.

For `CCn1c(Cn2cncn2)nnc1C1CCN(C(=O)CCSC)CC1`, the Percent Effect in assay [1] was -3.03%; in assay [2], 2.7%; in assay [3], -5.34%; in assay [4] it was 25.4%; in the assay on Trypanosoma cruzi, 3.23%; in assay [5], 20.6%. Besides, the Percent Effect in assay [6] is 0.944%; in the assay listed under Homo sapiens, 20.4%; in assay [7], 6.45%; in assay [8], 13.6%; in assay [9] it was -3.37%.

Turning to `CCC(CO)N(Cc1ccccn1)C(=O)c1ccc2c(c1)CCO2` (stereo unspecified), the Percent Effect was -5.75% in assay [1]; 10.7% in assay [2]; -10.8% in assay [3]; 36.5% in [4]; 7.89% in the assay on Trypanosoma cruzi; 15.6% in assay [5]. The Percent Effect in assay [6] was 13.4%; in the assay filed under Homo sapiens, 12.5%; in assay [7], 0.546%; in assay [8] it was 16.1%; in [9], -5.21%.

For the compound `CN(C)C[C@H]1OC[C@@H]2CCN(C(=O)c3cccn3C)C[C@@H]21`, the Percent Effect is -3.89% in assay [1]; 0% in [2]; -8% in [3]; 19.3% in assay [4]; 4.59% with Trypanosoma cruzi; 9.18% in assay [5]. Moreover, the Percent Effect is 6.44% in [6]; 4.8% in the assay listed under Homo sapiens; 6.45% in assay [7]; 13.6% in assay [8]; -6.04% in assay [9].

`Cc1cccc(Cn2ccc(NS(C)(=O)=O)n2)c1`: the Percent Effect was -6.41% in assay [1]; 7.79% in [2]; -2.37% in assay [3]; 7.5% in assay [4]; 7.77% in the assay on Trypanosoma cruzi; -40% in assay [5]. The Percent Effect in assay [6] is 9.65%; in the assay filed under Homo sapiens, 0.107%; in assay [7], 6.45%; in [8] it was 11.1%; in [9] it was -7.65%.
